FadD28 FP inh: blocks FadD28 binding to the bisubstrate probe; fluorescence polarization; inhibition, % at 12.5 µM; actives 0.22% (n = 360,000); AID 588549; in the data active = inhibition above about 8.5%, passing the limit was not always enough
GDH-TPI counter-1: counter-screen for M. tuberculosis FBA inhibitors: GDH-TPI coupled enzymes; GDH-TPI coupled enzyme counterscreen, NADH absorbance; inhibition, % at 4.8 µM; actives 1.2% (n = 360,000); AID 588335; in the data active = inhibition above about 30%;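 also: 0% = DMSO wells and 100% = wells lacking the enzyme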
FBA Mtb inh: inhibitors of M. tuberculosis fructose-bisphosphate aldolase; P9WQA3; purified M. tuberculosis FBA, fluorescence read-out; inhibition, % at 1 µM; actives 2.3% (n = 360,000);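 also: 0% = vehicle and 100% = reference inhibitor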
Target sequence (P9WQA3 whole entry, looked up): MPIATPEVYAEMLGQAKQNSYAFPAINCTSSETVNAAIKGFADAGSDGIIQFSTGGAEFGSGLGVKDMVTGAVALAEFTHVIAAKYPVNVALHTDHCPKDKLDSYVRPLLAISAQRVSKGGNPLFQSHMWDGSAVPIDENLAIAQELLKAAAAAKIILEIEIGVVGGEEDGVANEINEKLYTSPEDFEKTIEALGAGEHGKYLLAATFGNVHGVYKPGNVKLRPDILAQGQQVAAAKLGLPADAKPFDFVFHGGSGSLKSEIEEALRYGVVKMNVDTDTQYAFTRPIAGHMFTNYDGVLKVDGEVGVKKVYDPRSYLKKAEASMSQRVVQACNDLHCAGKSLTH
Mtb BioA inh: inhibitors of Mycobacterium tuberculosis BioA enzyme | inhibition, % at 9.99 µM | AID 602481 | purified M. tuberculosis BioA enzyme, plate reader | actives 0.096% (n = 360,000); in the data active = inhibition above about 40%
Mtb hypoxia rep: reduces hypoxia-regulated biosensor signal in M. tuberculosis; M. tuberculosis hypoxia-regulated fluorescent reporter, fluorescence; fluorescence inhibition, % (concentration not given with the values); actives 0.1% (n = 300,000); AID 1159583; in the data active = fluorescence inhibition mostly above about 23%, no sharp cut-off; inactive = mostly below about 17%
Mtb FBA inh conf: confirmation of M. tuberculosis fructose-bisphosphate aldolase inhibitors. shares compounds with FBA Mtb inh. purified M. tuberculosis FBA, fluorescence read-out. inhibition, % at 1 µM. actives 78% (n = 5,600);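 also: 0% = vehicle wells and 100% = reference inhibitor wells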
GDH-TPI counter-2: inhibits GDH-TPI coupling enzymes, flagging Mtb FBA hits | shares compounds with FBA Mtb inh | GDH-TPI coupled enzyme counterscreen, fluorescence | inhibition, % at 1 µM | actives 81% (n = 5,600) | AID 652141; in the data active = inhibition above about 10%
An asterisk follows results filed as active; u = inconclusive; x = not tested or not shown; + = active, no number. The list is not random: actives were taken first. Their share in the collection is about 2.9%. Rule as the data show it, unless noted: active = inhibition above about 27%; inactive = the rest.

SMILES | FadD28 FP inh | GDH-TPI counter-1 | FBA Mtb inh | Mtb BioA inh | Mtb hypoxia rep | Mtb FBA inh conf | GDH-TPI counter-2
COc1cc(C=NOCC(=O)NC2CCCCC2C)ccc1OCc1ccc(Cl)cc1 (stereo not given) | x | x | x | x | -4 | x | x
Cn1c(=O)c2cc(NC(=S)NC3CCCCC3)ccc2n1C/C=C/c1ccccc1 | u | 10 | 9 | 0 | x | x | x
CCOC(=O)c1[nH]c2ccc(OC)cc2c1NC(=O)CN1CCC2(CC1)OCCO2 | 0 | 10 | 47* | -8 | 5 | 134* | 104*
CCOC(=O)c1cnn2c(C(F)(F)F)cc(-c3ccco3)nc12 | -3 | 21 | 53* | 6 | x | + | 160*
Cc1ccc(OCC(=O)Oc2ccc(C(C)C)cc2)cc1 | -2 | -13 | 30* | 3 | 6 | 183* | 130*
C[C@H]1CN([C@@H](C)CO)C(=O)Cc2cc(NC(=O)C3CCCCC3)ccc2O[C@H]1CN(C)Cc1ccccc1 | x | x | x | 3 | x | x | x
CCN(CC)CCN(C(=O)/C=C/c1cccs1)c1nc2ccc(F)cc2s1 | -1 | 4 | 2 | -1 | 2 | x | x
CCCCCCC(=O)Nc1c2c(nc3ccccc13)N(C)CC2 | -1 | 6 | 48* | 0 | x | 94* | 100*
CC(=O)Nc1cc(-c2ccccc2F)cn2c(-c3ccccc3)cnc12 | -3 | -4 | 5 | -1 | x | x | x
Cc1ccc(/C=C/C(=O)Nc2cc(=O)n(C)c(=O)n2C)o1 | -1 | 2 | -3 | x | 6 | x | x
Cn1cnc(CCNC(=O)C[C@@H]2CC[C@H]3[C@@H](COC[C@@H](O)CN3C(=O)C3CC3)O2)c1 | x | x | x | 1 | x | x | x
CC=Cc1ccc2n(c1=O)C[C@@H]1[C@@H](CO)[C@H](C(=O)N3CCOCC3)N(CC3CC3)[C@H]21 (mixture of isomers) | x | x | x | 1 | x | x | x
O=C1c2ccc(Oc3ccc4c(c3)C(=O)N(CCCCO)C4=O)cc2C(=O)N1CCCCO | -2 | 1 | 5 | x | 18 | x | x
CCCCCn1c(N)c(C#N)c2nc3ccccc3nc21 | -5 | 21 | 111* | -1 | 11 | -3 | -5
Cc1cccc(C2Nc3ccccc3C(=O)N2CCc2ccccc2)n1 (stereo not given) | 0 | 18 | 73* | -1 | 7 | + | +
O=C(NN=Cc1cc(Br)c(O)c(Br)c1)c1ccccc1NS(=O)(=O)c1cccs1 | u | 48* | 79* | 1 | 8 | 165* | 135*
CC1=CC2=NC(=O)CC(C)(C(=O)N(CC(=O)NC3CCCC3)c3ccccc3C)N2C=C1 (stereo not given) | 0 | 10 | 62* | 7 | 9 | + | +
O=C(CN1CCOCC1)NCC[C@H]1CC[C@@H](NS(=O)(=O)c2ccc(Cl)cc2)[C@@H](CO)O1 | x | x | x | -3 | x | x | x
Cc1ccccc1NC(=O)NNC(=O)c1ccc2ccccc2c1O | x | 13 | 31* | 0 | 0 | 55* | 36*
COC(=O)C1=CN(Cc2ccc(OC)cc2)C=C(C(=O)OC)C1c1cccs1 | -7 | -2 | 71* | x | 4 | 7 | 7
CCCC(=O)Nc1ccc2c(c1)C(=O)NC2=O | -3 | 1 | 33* | -1 | 5 | 115* | 88*
O=C(C[C@H]1CC[C@H](NC(=O)Cc2ccccn2)[C@@H](CO)O1)NCCCN1CCOCC1 | x | x | x | -2 | x | x | x
Cc1onc(-c2ccccc2)c1C(=O)NC(=S)NNC(=O)c1ccncc1 | 0 | 13 | 4 | 1 | 2 | x | x
O=C(Cc1ccccc1)Nc1ccc2c(c1)C(=O)N(CC1CCCO1)C2=O (stereo not given) | -3 | 1 | 31* | x | 10 | 149* | 99*
CCc1sc(C(=O)Nc2ccc3nc(C)sc3c2)cc1C | 2 | 4 | 2 | -5 | -4 | x | x
COc1ccccc1C(=O)Nc1ccc2c(c1)C(=O)NC2=O | 0 | 14 | -1 | -1 | 10 | x | x
NC(=O)C1(N2CCCCC2)CCN(C(=O)c2cccn3c(=O)c4cc(Cl)ccc4nc23)CC1 | -1 | 29 | 40* | 2 | -5 | -2 | -6
CC(C)Cc1cc(-c2ccco2)c(C#N)c(N)n1 | -1 | 6 | 54* | -2 | x | 169* | 145*
CCCOc1ccc(S(=O)(=O)N2CCOCC2)cc1[N+](=O)[O-] | 0 | -2 | 34* | x | -8 | 72* | 63*
CC(C)NC(=O)NCC[C@@H]1CC[C@@H](NS(=O)(=O)c2ccc(Oc3ccccc3)cc2)[C@@H](CO)O1 | x | x | x | -1 | x | x | x
